Measurements: ChEMBL document CHEMBL3988442, “University of Dundee, Small-Polar-MMV Screening Library” (2021)
Hit rate of the full screen: of about 48,000 compounds, about 13,000 (27%) showed an effect of 50% or more. The list shows a part of the results.

Tested on: Wolbachia pipientis
Assay: Anti-Wolbachia Cell-Based Screen
Assay type: functional
Parameters: scale not given: in the data most compounds retested in dose-response had high values
Conditions: 5 µM

Row | SMILES | Percent Effect
1 | Cn1nc(C2CCN(C(=O)c3cccs3)CC2)c2cccnc21 | 107.6%
2 | CC(C)C(C(=O)N1CCN(c2ccncc2)CC1)n1cncn1 (centres undefined) | -6.945%
3 | CC1=Nc2c(c(=O)[nH]n2C(C)C)C(c2ccsc2)S1 (centres undefined) | 124.6%
4 | Cc1cccc(CNCCOc2ccc(S(C)(=O)=O)cc2)c1 | 16.11%
5 | Cc1ccc(CN2CCN(c3ncccc3C(N)=O)CC2CCO)cc1 (centres undefined) | 0.06546%
6 | COC(=O)C1CCN(C(=O)CN2CCN(c3cccc(C)c3)CC2)CC1 | -8.309%
7 | O=C(C1CCSCC1)N1CC[C@H]2OCC[C@@]2(COCC2CC2)C1 | -16.75%
8 | COc1ccc2c(c1)CN(Cc1ccco1)C(=O)CCN2CC(C)(C)O | 126.9%
9 | CCC(=O)NCCc1cc(N2CCN(C(C)=O)CC2)nc(C2CC2)n1 | -11.66%
10 | CC(C)Nc1nc2c(c(N(C)C)n1)CCN(C(=O)c1cc[nH]n1)CC2 | -2.807%
11 | CN(C)S(=O)(=O)N1CCCC(c2cccc(Cc3ccccc3)n2)C1 (centres undefined) | 7.511%
12 | CN(C)c1ncnc2c1CCN(C(=O)c1cccnc1)CC2.O=C(O)C(F)(F)F | 9.198%
13 | O=C1NC(c2ccccc2)=N[C@@]12CC[C@@H]1CN(Cc3ccoc3)C[C@@H]12 | -8.675%
14 | Cc1ccc(N2CC3(CCN(Cc4nccn4C)C3)CC2=O)s1.O=C(O)C(F)(F)F (centres undefined) | 20.39%
15 | CCOc1ncccc1C(=O)N1CC=C(c2ccc(O)cc2)CC1 | 32.78%
16 | F[C@@H]1CN(CC2CC2)C[C@@H]1OCc1nc2ccccc2o1 | -15.91%
17 | Cc1nn(CC(=O)N2CCCN(c3cccnn3)CC2)c(C)c1Cl | 1.564%
18 | CCCOc1ccc(C(=O)N[C@@H]2CCNC[C@H]2O)cc1Cl | 4.821%
19 | Cc1nn2c(N3CCC(O)CC3)cc(-c3ccccc3)nc2c1C | 1.799%
20 | Cc1ccccc1C(Nc1ncnc2c1CCNC2)c1ccccc1 (centres undefined) | 93.65%
21 | Cc1cnc(CN2CCOC(Cn3nc(C)nc3C)C2)cn1 (centres undefined) | 1.014%
22 | CO[C@H]1COCCN(C(=O)c2ccno2)C1 | -14.2%
23 | O=C(NCc1nnc2n1CCCC2)N(Cc1ccccc1F)C1CC1 | -10.57%
24 | CNC(=O)[C@H]1C[C@H]2OCC[C@H]2N(CC2CCOCC2)C1.O=C(O)C(F)(F)F | -4.721%
25 | Cc1ncc(CNCC(=O)NC2CCCCC2)n1-c1ccccc1 | -6.194%
26 | Cn1ccnc1C(=O)N1CCC2(CCN2Cc2ccc(F)cc2)C1.O=C(O)C(F)(F)F (centres undefined) | 107.3%
27 | O=C(Cc1ccccc1)NCc1ccc(-c2ccccc2C(=O)O)cn1 | 101.1%

Row | SMILES | Percent Effect
28 | COc1ccc(-c2noc(C(N)CCSC)n2)cc1OC (centres undefined) | 100.4%
29 | CNC(=O)c1cc2ccccc2n1C | 113.9%
30 | O=C1CCC2(CCN(Cc3ccc(F)cc3Cl)CC2)CN1CCO | -18.28%
31 | CCCSCC(=O)N1CCCC(c2nccn2Cc2ccncc2)C1 (centres undefined) | 15.91%
32 | CCCN(CCC)C(=O)c1sc(C)nc1C | -0.04444%
33 | CCOC(=O)[C@H]1[C@@H](O)C(=O)N(C)C12CCN(S(=O)(=O)CC)CC2 | 107.6%
34 | COc1cc(Cl)cc(CN2CCCC(N3CCCC3)C2)c1OC (centres undefined) | 116%
35 | CCN(C)c1ncnc2c1CCN(C(=O)N1CCCC1)CC2.O=C(O)C(F)(F)F | -2.138%
36 | Cn1cncc1CN1CCC2(CC1)COCCN(S(C)(=O)=O)C2.O=C(O)C(F)(F)F | 124.1%
37 | Cc1ccc(CN2Cc3nnn(C)c3C(COCc3ccccc3)C2)s1.O=C(O)C(F)(F)F (centres undefined) | 113.4%
38 | O=C(O)C(F)(F)F.O=C(c1ccsc1)N1CCO[C@@H]2CN(Cc3ccco3)CC[C@@H]2C1 | 99.14%
39 | CCCNC(=O)CCC(=O)N1CCC(c2n[nH]c(C3CC3)n2)CC1 | -17.72%
40 | O=C(Nc1c(F)cccc1F)N1CC(c2nc(C3CC3)no2)C1 | 16.35%
41 | Cc1csc(C(C)(C)NCC(=O)N2CCCC(C(F)(F)F)C2)n1 (centres undefined) | -11.49%
42 | COc1cccc(OCC(=O)N(C)c2cccnc2)c1 | 104.9%
43 | O=C(COC[C@]12COC[C@H]1CN(C1CCC1)C2)N1CCCC1.O=C(O)C(F)(F)F | 91.79%
44 | COCCNS(=O)(=O)c1cccc2c1CN(C(=O)c1ccoc1)CC2 | -4.296%
45 | COCCN1CCC2(CCN(c3ncccn3)CC2)C1=O.O=C(O)C(F)(F)F | 97.58%
46 | CN(Cc1ncc[nH]1)CC(c1cccs1)N1CCOCC1 (centres undefined) | -1.486%
47 | Cc1noc(C)c1CN(C)Cc1csc(-c2ccccc2F)n1 | 6.793%
48 | CC(C)Cn1c2c(ccc1=O)CC(N)CC2 (centres undefined) | -23.17%
49 | CCN(CC)c1ccc(NC(=O)NCC2(C(N)=O)CCOCC2)cn1 | -0.5907%
50 | CCOC(=O)[C@@H]1[C@@H](O)C(=O)N(C)C12CCN(C(=O)OC)CC2 | 81.26%
51 | O=C(Cc1cccc(F)c1)NCCNCC1CNc2ccnn2C1 (centres undefined) | 0.2613%
52 | Cc1cc(C)n(C2CN(Cc3ccc(C(=O)N4CCCC4)cc3)C2)n1 | -4.233%
53 | CN(C)C(=O)[C@H]1CC[C@@H]2[C@@H](CCN2C(=O)N(C)C)O1 | -14.11%
54 | CC(C)(O)CCc1cccc(C(=O)NCC2COCCO2)c1 (centres undefined) | 5.622%
